The supplement of paper PMC6555819

test system: PPARg:RXRa 30nM:10nM, anti-RXR (NR concentration 30 nM, RXRa partner concentration 10 nM); assay: PBM binding z-score (relative to random genomic background probes); higher = stronger binding; sequences stand for … in GC…GCGATTGACAGCGTAGAATGAAGG
Summary of the method: (§1)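 Custom Agilent 4×180K protein-binding microarrays carried double-stranded probes. Their 34-nt variable regions held direct-repeat seeds, single-nucleotide variants, half-site ablations and random human genomic background sequences. Arrays were incubated 1 h with ligand-free nuclear receptor dimers in PBS pH 7.4, 2% milk, 0.02% Triton X-100, 1 mM DTT, 0.2 mg/mL BSA and 0.4 mg/ml salmon testes DNA. Antibodies against each partner (one per run) detected binding, and scanned fluorescence was regression-normalized. Binding z-scores use random background probes as reference.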

| Sequence | PBM binding z-score |
| --- | --- |
| CAAACTAGGTTAAGAGGTCAAAGTCCGCTTCCCG | 5.52 |
| CGTCCAAGGTCAGCAGGTCCGTGAAAGCGACGTG | 0.0631 |
| CGTCATAGTTCAACTAAGGTAACGTAAAGCACGC | 0.562 |
| ACCTCTAGGTAAAAGTTCAGTGAATCCCGAGGAT | 6.26 |
| GCATATAGGTAATACAAGGTGAAAGCCCGATTGT | 0.375 |
| CGAACTAGGTCATTGACAGTACAGTGAATAGTAA | 3.77 |
| AGTCAAAGTTCATTAGGTAACGTAAGATTCAGCT | 3.38 |
| TCTTGTAGATCAACCGGAGGTTAAGAAAGATCGA | 2.69 |
| CGAACTAGGTCAGAACAGGCCAGTGAAGGATGAT | 1.91 |
| ATCTCTAGGTAAGACTCAGTTCAGTTAAGAACGC | 0.445 |
| AGAATGAGCTTACCAAAGATCAGGGAAACGCTTG | 0.32 |
| GATACAGGATCAAGGCCAGAGTACGCGTATTGAT | 0.0722 |
| CGAACTAGGTCAGAACAGGACTGTGAAGGATGAT | 1.77 |
| GCTGCTAGGGCAACTGATGGTCAGCTAAAGCTCG | -1.04 |
| CTCGAAAGGTCGTGCTCGGGTGAGTATACCAAAC | 1.18 |
| GCTTGTAGATCAAGGTTAAGACAGACTAAGCTAA | 0.803 |
| TCTATTAGCTGATTAGGGCAACCGAAACAGCGGA | 2.86 |
| ACTTACGGGTCAAAGAGGTTATAGCACGCGTATA | 2.31 |
| TCTAGTTGGTCAAAGGACACACACTCGAAATGCG | 4.95 |
| GCTGCTAGCTCAGGTTGGTCAGCTAACGGGTACG | -1.04 |

| Sequence | PBM binding z-score |
| --- | --- |
| GCTGCTAGGTCAACTGATGGGCAGCTAAAGCTCG | 0.29 |
| CGGACTGGGGCATAAGGTTACCATAAGCCAGCCC | 2.94 |
| CCTACTGGGCCAAAGGTCATTGCTTCCAATGCTC | 10.1 |
| TCTATCAGTTGATTAGGGCAACCGAAACAGCGGA | 3.34 |
| TCGAGTAGGTGAGGGGCATTCAGAATGGCGTCGA | 1.98 |
| CCGAATGGGGCATAAGGTTACCATAAGCCAGCCC | 1.7 |
| CGTCCAAGGTCAATGCTAGGTCCGTGAAAGCATT | 0.655 |
| CCGACTGGGGCAGAAAGGTTATCATACCATCCGG | 0.694 |
| AGAATGAGGTTACCAAAGAGCAGGGAAACGCTTG | 0.623 |
| TCTTGTAGAGCAGCAGGTTAAGAAAGCTGGCCAA | 1.29 |
| CAAACTAGATCACAGAGGTCAAAGTCCGTGCGTA | 2.01 |
| CCTACAGGGCCATTCAGAGGTCATTGATCATATG | 0.168 |
| CGAACTAGCTCATTGACAGGACAGTGAATAGTAA | -0.245 |
| GGAACGAGGGCATTCGGGTTGATAGCATGGCGAT | -0.367 |
| CTCGAAAGGTCCTGCTCAGGTGAGTATACCAAAC | -0.0279 |
| AGAATGAGGATATACGTAGATCAGGGAAGAAAGT | 0.217 |
| ATCGAAAGGTCTAGGTGAGTATAGAGAAAGGGAA | 0.34 |
| TTACCAAGGTGAGCTGAGGTCGTTGATCCAACTC | -0.00962 |
| GATACAGAGTCAAGGCCAGAGTACGCGTATTGAT | -0.0806 |
| CGTCCAAGGTCAGAGAGATCAGTGAATGCCGAGT | 0.164 |

test system: PPARg:RXRa 90nM:30nM, anti-RXR (NR concentration 90 nM, RXRa partner concentration 30 nM); assay: as above
Summary of the method: as §1

| Sequence | PBM binding z-score |
| --- | --- |
| CAAACTAGGTTAAGAGGTCAAAGTCCGCTTCCCG | 7.19 |
| CGTCCAAGGTCAGCAGGTCCGTGAAAGCGACGTG | 1.82 |
| CGTCATAGTTCAACTAAGGTAACGTAAAGCACGC | 1.56 |
| ACCTCTAGGTAAAAGTTCAGTGAATCCCGAGGAT | 8.74 |
| GCATATAGGTAATACAAGGTGAAAGCCCGATTGT | 0.952 |
| CGAACTAGGTCATTGACAGTACAGTGAATAGTAA | 5.67 |
| AGTCAAAGTTCATTAGGTAACGTAAGATTCAGCT | 5.54 |
| TCTTGTAGATCAACCGGAGGTTAAGAAAGATCGA | 2.15 |
| CGAACTAGGTCAGAACAGGCCAGTGAAGGATGAT | 3.5 |
| ATCTCTAGGTAAGACTCAGTTCAGTTAAGAACGC | 0.237 |
| AGAATGAGCTTACCAAAGATCAGGGAAACGCTTG | -0.0483 |
| GATACAGGATCAAGGCCAGAGTACGCGTATTGAT | 0.052 |
| CGAACTAGGTCAGAACAGGACTGTGAAGGATGAT | 3.09 |
| GCTGCTAGGGCAACTGATGGTCAGCTAAAGCTCG | -0.914 |
| CTCGAAAGGTCGTGCTCGGGTGAGTATACCAAAC | 2.3 |
| GCTTGTAGATCAAGGTTAAGACAGACTAAGCTAA | 1.8 |
| TCTATTAGCTGATTAGGGCAACCGAAACAGCGGA | 2.13 |
| ACTTACGGGTCAAAGAGGTTATAGCACGCGTATA | 4.28 |
| TCTAGTTGGTCAAAGGACACACACTCGAAATGCG | 5.8 |
| GCTGCTAGCTCAGGTTGGTCAGCTAACGGGTACG | -0.839 |

| Sequence | PBM binding z-score |
| --- | --- |
| GCTGCTAGGTCAACTGATGGGCAGCTAAAGCTCG | 1.62 |
| CGGACTGGGGCATAAGGTTACCATAAGCCAGCCC | 4.56 |
| CCTACTGGGCCAAAGGTCATTGCTTCCAATGCTC | 11.1 |
| TCTATCAGTTGATTAGGGCAACCGAAACAGCGGA | 2.54 |
| TCGAGTAGGTGAGGGGCATTCAGAATGGCGTCGA | 2.63 |
| CCGAATGGGGCATAAGGTTACCATAAGCCAGCCC | 3.62 |
| CGTCCAAGGTCAATGCTAGGTCCGTGAAAGCATT | 2.86 |
| CCGACTGGGGCAGAAAGGTTATCATACCATCCGG | 2.13 |
| AGAATGAGGTTACCAAAGAGCAGGGAAACGCTTG | 1.44 |
| TCTTGTAGAGCAGCAGGTTAAGAAAGCTGGCCAA | 1.01 |
| CAAACTAGATCACAGAGGTCAAAGTCCGTGCGTA | 4.09 |
| CCTACAGGGCCATTCAGAGGTCATTGATCATATG | 0.721 |
| CGAACTAGCTCATTGACAGGACAGTGAATAGTAA | -0.396 |
| GGAACGAGGGCATTCGGGTTGATAGCATGGCGAT | 0.323 |
| CTCGAAAGGTCCTGCTCAGGTGAGTATACCAAAC | -0.0509 |
| AGAATGAGGATATACGTAGATCAGGGAAGAAAGT | -0.000713 |
| ATCGAAAGGTCTAGGTGAGTATAGAGAAAGGGAA | 0.331 |
| TTACCAAGGTGAGCTGAGGTCGTTGATCCAACTC | 0.482 |
| GATACAGAGTCAAGGCCAGAGTACGCGTATTGAT | -0.0588 |
| CGTCCAAGGTCAGAGAGATCAGTGAATGCCGAGT | 1.22 |
